Screen size: about 340,000 compounds; about 4,200 (1.2%) were called active.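 How the source made its calls: active means inhibition above the mean of all tested compounds plus 3 SD (cut at about 24% in these data); inactive means the rest.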 The sample as a whole holds a higher share of actives than the screen did.
What follows are compounds tested against Platelet-activating factor acetylhydrolase IB subunit alpha2 (Homo sapiens) (UniProt P68402) (assay: PAFAH1B2 enzyme inhibitors, primary screen, biochemical, fluorescence polarization, human (AID 492953;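 further: 0% = enzyme with DMSO and 100% = wells lacking PAFAH1B2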)). Details: recombinant PAFAH1B2, FP-rhodamine activity probe, at 3.39 µM, active compounds read high.
Chain of Platelet-activating factor acetylhydrolase IB subunit alpha2 (Homo sapiens) (P68402 whole entry, looked up): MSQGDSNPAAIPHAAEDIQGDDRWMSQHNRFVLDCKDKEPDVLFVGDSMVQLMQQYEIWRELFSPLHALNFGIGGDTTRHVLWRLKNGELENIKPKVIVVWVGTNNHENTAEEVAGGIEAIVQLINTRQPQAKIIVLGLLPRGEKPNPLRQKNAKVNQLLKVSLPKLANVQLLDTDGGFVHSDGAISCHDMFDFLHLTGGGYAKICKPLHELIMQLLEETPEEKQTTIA

inhibition, active:
Cc1ccc(S(=O)(=O)n2nc(OC(=O)C(C)(C)C)cc2N)cc1 24.3%
Cc1ccc(-c2cc(=O)[nH]c(NCc3ccccc3)n2)cc1 24.5%
COc1cccc2c1C(=O)c1c(O)c3c(c(O)c1C2=O)CC(O)(C(C)=NNC(=O)c1ccc(Cl)c(Cl)c1)CC3OC1CC(N)C(O)C(C)O1 (stereo not given) 52.5%
CC1(C)Cc2ccccc2-c2[nH]c(=S)[nH]c(=O)c21 26.1%
N#Cc1ccc(C(c2nnnn2CCc2ccccc2)N2CCCCCC2)cc1 (stereo not given) 25.7%
CC(C)Cn1c(N2CCN(C(=O)/C=C/c3ccccc3)CC2)nc2ccccc21 28.8%
Cc1ccc(CN(C)Cc2cc(=O)oc3cc(C)c(Cl)cc23)cc1 28.5%
COc1ccc(C(=O)NNc2cc(C)nc(NNC(=O)c3ccc(OC)cc3)n2)cc1 24.3%
O=C(CNCc1ccc(F)cc1)Nc1ccccc1-c1ccccc1 24.4%
COc1cc(C(=O)NCC2(c3ccccc3)CCCC2)ccc1OC(C)C 69.7%
Cc1ccc(CSc2nc(-c3ccccc3)c(C#N)c(=O)[nH]2)cc1 24.4%
CCc1ccc2nc3sc(C(=O)Nc4nnc(CC)s4)c(N)c3cc2c1 32.2%
O=C(O)CC/C(=C\c1cc2c(cc1Br)OCO2)c1nc2ccccc2s1 27.5%

inhibition, inactive:
C/C=C/c1ccc(OCCCCN2CCC(C)CC2)c(OC)c1 2.16%
CSc1ncnc2c1ncn2CC(=O)C1CCC2C3CCC4=CC(=O)CCC4(C)C3CCC12C (stereo not given) 3.57%
CC1CCN(C(=S)c2cccc([N+](=O)[O-])c2)CC1 19.4%
COc1ccc(N(Cc2ccccc2)S(=O)(=O)c2cccc(C(=O)O)c2)cc1 -0.1%
COc1ccccc1N1CCN(C(=O)c2ccc(Cl)c(S(=O)(=O)N3CCCC3)c2)CC1 2.58%
CCC(=O)Nc1nnc(S(=O)(=O)N(CC(C)C)c2ccccc2)s1 17.8%
O=C(Nc1ccccc1)O/N=C1/CCCc2occc21 5.12%
Cc1cc(C)cc(NC(=O)C(OC(=O)c2ccc(O)cc2)c2ccccc2)c1 (stereo not given) -4.34%
CCn1c(SCC(=O)NC2CC2)nnc1-c1ccccn1 8.43%
CNC(=O)/C(=C\C=C\c1ccccc1)NC(=O)c1ccc([N+](=O)[O-])cc1 -3.09%
CCc1cccc(CC)c1NC(=O)COc1ccccc1C(=O)c1cc(C#N)c(=O)n(C2CCCCC2)c1 2.15%
Cc1c(C)c2c(OCC(=O)NCCCO)cc3c(c2oc1=O)CCC(C)(C)O3 9.23%
Cc1ccsc1-c1nc(CSCC(=O)NCCN2CCCC2)c(C)o1 0.8%
CC1C(C)N(C(=O)CCl)c2ccccc2N1C(=O)CCl (stereo not given) 2.69%
O=C(Cc1c(O)c2ccccc2[nH]c1=O)NCc1ccccc1 2.81%
Cc1cc2oc(=O)cc(CN(C)Cc3ccc(OC(F)F)cc3)c2cc1Cl -0.62%
O=C(O)c1ccc(NN=CC2=C(N3CCOCC3)/C(=C/c3ccccc3)CC2)cc1 -2.37%
CCO/N=C(/C)c1c(O)cc(-c2ccccc2)n(-c2ccccc2)c1=O 7.22%
C=CC[C@@H](CC(=O)N[C@H](CO)Cc1ccccc1)C(=O)N[C@@H](COC(=O)[C@@H](CC=C)Cc1ccc(F)cc1)Cc1c[nH]c2ccccc12 -1.64%
Cc1ccc(NC(=O)CCCNC(=O)c2ccc(Cl)cc2)cc1S(=O)(=O)N1CCOCC1 2.83%
CCOC(=O)C1(Cc2ccccc2C)CCCN(C(=O)c2ccc(COC)o2)C1 (stereo not given) 5.55%
Cc1ccc(-c2nc(CSCC(=O)NC3CCN(Cc4ccccc4)CC3)c(C)o2)cc1 3.88%
CCc1c(C)n([O-])c2c([n+]1=O)CCCCC2 7.72%
O=C(O)/C=C/C(=O)NNc1ccc([N+](=O)[O-])cc1 4.93%
CCCS(=O)(=O)Nc1c(C(=O)O)[nH]c2ccccc12 1.36%
COc1ccc(CCNC(=O)c2ccc(NC(=O)CC3SC(N4CCCCC4)=NC3=O)cc2)cc1OC (stereo not given) 1.09%
CCOc1ccc(CC(=O)NCCS(=O)(=O)N2CCN(c3ccccc3)CC2)cc1 1.28%
CCCCNC(=O)CN1C(=O)NC(Cc2ccccc2)(Cc2ccccc2)C1=O 2.58%
Cc1c(NS(=O)(=O)c2cccc(C(=O)Nc3ccc(SC(F)F)cc3)c2)c(=O)n(-c2ccccc2)n1C 5.1%
COc1ccc(C2(CNC(=O)C(c3ccccc3)c3ccccc3)CCOCC2)cc1OC -0.88%
COc1cc(C(=O)Nc2cc(C(F)(F)F)ccc2-n2cncn2)cc(OC)c1OC -1.88%
CCc1ccc(NC(=O)CN2C(=O)CSC2=O)cc1 4.64%
O=C(Nc1ccc2ccccc2c1[N+](=O)[O-])c1ccccc1 5.08%
COc1ccc(Cl)cc1C=CC=Nc1ccc(S(N)(=O)=O)cc1 -2.05%
O=C(CCNC(=O)C1CCN(S(=O)(=O)c2ccccc2)CC1)NC1CC1 1.71%
CCOC(=O)c1c(C)nc2c(c1C)c(=O)oc1ccccc12 4.46%
O=C(CC(=O)c1cccnc1)c1ccccc1 0.07%
CCOC(=O)N1CCN(c2c(NCCCN3CCCC(C)C3)c(=O)c2=O)CC1 (stereo not given) -3.22%
COCC1CCCN(Cc2nc(-c3ccc4c(c3)OCO4)no2)C1 (stereo not given) 3.45%
CC[n+]1c(C)n(-c2ccccc2)c2ccc(NC(C)=O)cc21 1.05%
ONC(=Nc1ccc(Cl)cc1)c1ccccc1Cl 15%
O=C(c1ccc(Cl)c(S(=O)(=O)N2CCCCC2)c1)N1CCCCCC1 -0.08%
O=C(COc1cccc2c1CCNC2=O)NC1CCCCC1 -3.94%
O=C(O)c1cc(S(=O)(=O)N(Cc2ccccc2)c2ccccc2)ccc1Cl 18.7%
O=C(Cc1cccs1)N(CC1CCCO1)C1(C(=O)NC2CCCCC2)CCCCC1 (stereo not given) 2.99%
O=C(O)c1ccc(-n2cccc2)cc1O 4.37%
Cc1ccc(C(=O)CN2C(=O)NC3(CCOc4ccccc43)C2=O)s1 (stereo not given) -1.4%

— PubChem BioAssay AID492953 (The Scripps Research Institute Molecular Screening Center, 2010)
